Bioassay records as filed in PubChem BioAssay.
Hits are enriched below; roughly 22% of the tested compounds scored in any of these assays.
CYP2C19 inh: blockers of cytochrome P450 2C19 activity – biochemical, luminescence, ADME assay, primary screen; CYP2C19 Supersomes, luciferin-H EGE luminescence, 30 min; P33261; inhibition, % at 5 µM; 21% of 96,000 active;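 active means CYP2C19 inhibition above a set limit at 5 µM in the primary screen, cut at about 50% in these data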
Target sequence (P33261 whole entry, looked up): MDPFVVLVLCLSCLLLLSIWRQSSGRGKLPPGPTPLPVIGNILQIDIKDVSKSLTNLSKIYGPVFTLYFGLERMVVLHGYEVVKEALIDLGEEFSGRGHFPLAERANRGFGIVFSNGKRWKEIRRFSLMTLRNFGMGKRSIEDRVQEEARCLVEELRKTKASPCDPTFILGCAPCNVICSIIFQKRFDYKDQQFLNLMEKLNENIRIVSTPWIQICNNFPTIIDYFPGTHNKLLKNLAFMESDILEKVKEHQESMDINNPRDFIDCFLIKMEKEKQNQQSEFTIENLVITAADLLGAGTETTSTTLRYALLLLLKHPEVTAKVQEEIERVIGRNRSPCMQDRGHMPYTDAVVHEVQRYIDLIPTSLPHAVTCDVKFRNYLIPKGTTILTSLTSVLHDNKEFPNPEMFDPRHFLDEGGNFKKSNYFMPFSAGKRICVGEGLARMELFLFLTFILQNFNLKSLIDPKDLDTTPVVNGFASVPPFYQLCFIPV
Measles CPE: compounds protecting cells from measles virus cytopathic effect, primary screen, measles RdRp inhibitor project, single point, MLSMR library, absorbance | Measles virus-infected cells, CPE protection | protection (pct of control), % at 4 µM | 1.5% of 140,000 active; in the data active means protection mostly above about 24%, no sharp cut-off; inactive means mostly below about 26%
CYP2C19 act: human CYP2C19 activators, primary screen, biochemical, luminescence; Cytochrome P450 2C19 (Homo sapiens), P33261; recombinant CYP2C19, luciferin-H EGE luminescence; active compounds read high; 0 = fully inhibited enzyme, 1 = untreated enzyme; activation factor at 5 µM; 96,000 tested, under 10 active;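 active means activation factor of at least 2 at 5 µM in the primary screen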
CYP2C9 activ: human CYP2C9 activators, primary screen, biochemical, luminescence. Cytochrome P450 2C9 (Homo sapiens), P11712. recombinant CYP2C9, luciferin-H conversion; active compounds read high; factor 1 = untreated enzyme, 0 = blocked. activation factor at 5 µM. 1.4% of 96,000 active. AID 1024, 2008;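 active means activation factor of 2 or more for CYP2C9 at a 5 µM dose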
CYP2C9 inhib: blockers of cytochrome P450 2C9 activity – biochemical, luminescence, ADME assay, primary screen. P11712. CYP2C9 Supersomes, luciferin-H conversion. inhibition, % at 5 µM. 20% of 96,000 active. AID 777, 2007;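 active means blocking of liver enzyme CYP2C9 beyond about 50% at 5 µM, limit read from the data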
Of the large screens only hits and unclear results are named; the others gave an inactive call.

COC(=O)CC1SC(=O)NC1=Nc1ccc(C)cc1 (centres undefined)	CYP2C19 inh 75
Cc1csc(=NC(=O)c2ccccc2)n1Cc1ccco1	CYP2C19 inh 72
Cc1ccccc1OCC1Cc2c(nc(N)c(C#N)c2N)O1 (centres undefined)	none
c1ccc(CCNc2ncnc3nc[nH]c23)cc1	none
O=C1CC(c2ccco2)Cc2c1cnn2-c1nc2ccccc2s1 (centres undefined)	none (no result: CYP2C19 inh, CYP2C19 act, CYP2C9 activ, CYP2C9 inhib)
CCC(=O)NCCCOc1ccccc1	none
Cc1cccn2c(=O)c(/C=C(\C#N)S(=O)(=O)c3ccccc3)c(N3CCC(C(N)=O)CC3)nc12	CYP2C9 inhib 82
COC(=O)c1ccccc1N(Cc1ccccc1)S(C)(=O)=O	CYP2C19 inh 78
COC(=O)C1=C(NC(=O)C2CCCCC2)CCS1	none (no result: CYP2C19 inh, CYP2C19 act, CYP2C9 activ, CYP2C9 inhib)
CCCSc1nc(C)c(CC(=O)O)c(=O)[nH]1	none
CC1(C)CC(=O)CC(=O)/C1=N\Nc1c(Cl)cc(Cl)cc1Cl	none (no result: CYP2C19 inh, CYP2C19 act, CYP2C9 activ, CYP2C9 inhib)
COc1ccc(CCNC(=O)CCCn2c(=O)[nH]c3cc(OC)c(OC)cc3c2=O)cc1OC	none (no result: CYP2C19 inh, CYP2C19 act, CYP2C9 activ, CYP2C9 inhib)
C=CCN1C(c2ccccc2)=CS/C1=C(/C#N)c1nnc(N2CCOCC2)n1-c1ccccc1	Measles CPE 52.4 (no result: CYP2C19 inh, CYP2C19 act, CYP2C9 activ, CYP2C9 inhib)
COc1ccc(OC)c2[nH]c(=O)c(CCNC(=O)c3ccc(S(=O)(=O)N(C)C)cc3)cc12	none
CCOC(=O)n1ccc(C(=O)Nc2ccccc2F)n1	none
COc1ccc(C)cc1NS(=O)(=O)c1ccc(Br)s1	CYP2C19 inh 97.9
Cc1cc(Cl)ccc1OC(C)C(=O)NCCCCc1ccccc1 (centres undefined)	CYP2C9 inhib 56
Cc1ccc(NC(=S)c2ccccc2)cc1	none (no result: CYP2C19 inh, CYP2C19 act, CYP2C9 activ, CYP2C9 inhib)
O=C(c1ccccc1)c1coc2ccc(O)c(Cl)c12	CYP2C19 inh 90, CYP2C9 inhib 64
CCn1c(SCC(=O)NCC2CCCO2)nnc1-c1c[nH]c2ccccc12 (centres undefined)	none
O=C(O)C1CCCCC1C(=O)Nc1ccccc1Nc1ccccc1 (centres undefined)	CYP2C19 inh 56, CYP2C9 inhib 86
CCN(CC)CCNc1nc2c(c(=O)n(C)c(=O)n2C)n1C/C=C(/C)Cl	none
C=CCc1cccc(Cl)c1OCCON1C(=O)CCC1=O	CYP2C19 inh 55
c1ccc(CSc2nnc(-c3cccnc3)o2)cc1	none (no result: CYP2C19 inh, CYP2C19 act, CYP2C9 activ, CYP2C9 inhib)
C=CCc1c(C)nc(SC)nc1Nc1ccc(C(C)=O)cc1	CYP2C19 inh 94, CYP2C9 inhib 97
O=C(CCCCCn1c(=S)[nH]c2cc3c(cc2c1=O)OCO3)N1CCN(Cc2ccccc2)CC1	CYP2C9 inhib 69.6
Cc1ccc(C2=Nc3ccccc3N(C(=O)c3ccccc3)C(C)C2)cc1 (centres undefined)	none (no result: CYP2C19 inh, CYP2C19 act, CYP2C9 activ, CYP2C9 inhib)
O=C(CNC(=O)Cn1ccc2ccccc2c1=O)NCCCN1CCCCCC1	none
COn1c(SC2CCCCC2)nc2ccccc2c1=O	CYP2C19 inh 78, CYP2C9 inhib 82
COc1ccccc1S(=O)(=O)Nc1ccc2cn[nH]c2c1	none (no result: CYP2C19 inh, CYP2C19 act, CYP2C9 activ, CYP2C9 inhib)
Cc1cc(C)cc(OCC(=O)Nc2cccc(C(=O)O)c2)c1	Measles CPE 89
CC(OC(=O)c1cccs1)C(=O)NCc1ccccc1 (centres undefined)	CYP2C19 inh 98, CYP2C9 inhib 77
CCCC(C(=O)NC1CCCC1)N(C(=O)Cn1nnc(-c2ccc(C)o2)n1)c1ccccc1OC (centres undefined)	CYP2C19 inh 88, CYP2C9 inhib 81
CCOc1ccccc1N1C(=O)c2ccc(C(=O)Nc3cccnc3)cc2C1=O	CYP2C19 inh 57, CYP2C9 inhib 65
Cc1cc(Cl)c(S(=O)(=O)Nc2cccc(O)c2)cc1OCC(N)=O	none (no result: CYP2C19 inh, CYP2C19 act, CYP2C9 activ, CYP2C9 inhib)
COC(=O)c1cc(NS(=O)(=O)c2ccc3c(c2)CCC(=O)N3)cc(C(=O)OC)c1	CYP2C19 inh 68, CYP2C9 inhib 57
NC1=NC(c2ccc(Cl)cc2)n2c(nc3ccccc32)N1 (centres undefined)	CYP2C19 inh 88
CCN1CCN(C(C)C(=O)Nc2c(C)n(C)n(-c3ccccc3)c2=O)CC1 (centres undefined)	none
CCC(c1nnnn1CS(=O)(=O)c1ccc(C)cc1)N1CCN(c2nc3ccccc3s2)CC1 (centres undefined)	none
CCOC(=O)c1ccc(NC(=O)C2CCN(S(=O)(=O)CC)CC2)cc1	none
CCOc1cc(S(=O)(=O)N2CCCCC2)ccc1F	none
COc1ccc(C(=O)NCCNC(=O)c2cc(OCC(F)(F)F)ccc2OCC(F)(F)F)cc1	none
Cc1cc2ncn(C(=O)c3c(-c4ccccc4)noc3C)c2cc1C	CYP2C9 inhib 57.8
COC(=O)c1ccc(CON2C(=O)c3ccccc3C2=O)cc1	none
CCOC(=O)c1cccc(NC(=O)COc2ccc([N+](=O)[O-])cc2)c1	CYP2C19 inh 57, CYP2C9 inhib 77
CCc1nnc(NC(=O)CSc2nccn2-c2ccccc2)s1	none (no result: CYP2C19 inh, CYP2C19 act, CYP2C9 activ, CYP2C9 inhib)
COc1ccc(CNC(=O)C(c2ccncc2)N(C(=O)Cc2cccs2)c2ccccc2C)cc1 (centres undefined)	CYP2C19 inh 54
CC(CC(=O)Nc1ccc(Cl)c([N+](=O)[O-])c1)c1ccccc1 (centres undefined)	CYP2C19 inh 75.9, CYP2C9 inhib 73.5
Cc1ccccc1C(=O)NC(=S)Nc1ccc(S(=O)(=O)N(C)c2ccccc2)cc1	CYP2C19 inh 87, CYP2C9 inhib 82
Cc1ccc(-c2nn3c(C)nnc3c3ccccc23)cc1S(=O)(=O)NCc1ccco1	none
C(=C\c1ccccc1)/CSc1nnc(-c2cccnc2)o1	CYP2C19 inh 55
COCCNC(=S)N/N=C(\C)c1ccc(-n2ccnc2)cc1	CYP2C19 inh 99, CYP2C9 inhib 100
CC(C)[C@H](N)c1nnc(SCC(=O)c2ccc(Cl)cc2)o1	CYP2C19 inh 99, CYP2C9 inhib 69
CCOC(=O)c1cccc(NC(=O)CN2CCN(c3ccc(OC)cc3)CC2)c1	CYP2C19 inh 54.0, CYP2C9 inhib 73.2
O=C(CSc1nnc(C2COc3ccccc3O2)o1)N1CCCCC1 (centres undefined)	none
CN(C(=O)CSc1nc2ccccc2n1CCc1ccccc1)C1CCS(=O)(=O)C1 (centres undefined)	CYP2C19 inh 68
CC(Oc1ccc(Cl)cc1Cl)C(=O)NN=C1CCN(C)CC1 (centres undefined)	none (no result: CYP2C19 inh, CYP2C19 act, CYP2C9 activ, CYP2C9 inhib)
Oc1ccc2ccccc2c1N=Nc1ccccn1	CYP2C9 inhib 67
Cc1cc2ccccn2c1C(=O)c1ccc(Cl)cc1	none
Cc1cc(NC(=O)CSc2nnc(COc3ccccc3)n2Cc2ccco2)no1	none
Cn1cc(C(c2ccccn2)c2cn(C)c3ccccc23)c2ccccc21	CYP2C9 inhib 96
O=S(=O)(Nc1ccc(S(=O)(=O)Nc2nccs2)cc1)c1ccc2c(c1)OCCO2	CYP2C9 inhib 67
CC(=O)c1ccc(S(=O)(=O)Nc2cccc(S(=O)(=O)NC3=NCCC3)c2)cc1	none (no result: CYP2C19 inh, CYP2C19 act, CYP2C9 activ, CYP2C9 inhib)
COc1ccc(-n2ncc3c(N4CCCCC4)ncnc32)cc1	none (no result: CYP2C19 inh, CYP2C19 act, CYP2C9 activ, CYP2C9 inhib)
